OPRM1-OPRD1 inv: inverse agonists of human mu-delta opioid receptor heterodimerization; cell-based MOR-DOR heterodimer luminescence, inverse agonism; P35372+P41143; inhibition, % at 9.3 µM; 340,000 compounds, 0.21% hits; in the data active = inhibition above about 22%, passing the limit was not always enough;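 note: 0% = cells with DMSO and 100% = wells without cells with DMSO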
Target sequence (P35372 whole entry, looked up): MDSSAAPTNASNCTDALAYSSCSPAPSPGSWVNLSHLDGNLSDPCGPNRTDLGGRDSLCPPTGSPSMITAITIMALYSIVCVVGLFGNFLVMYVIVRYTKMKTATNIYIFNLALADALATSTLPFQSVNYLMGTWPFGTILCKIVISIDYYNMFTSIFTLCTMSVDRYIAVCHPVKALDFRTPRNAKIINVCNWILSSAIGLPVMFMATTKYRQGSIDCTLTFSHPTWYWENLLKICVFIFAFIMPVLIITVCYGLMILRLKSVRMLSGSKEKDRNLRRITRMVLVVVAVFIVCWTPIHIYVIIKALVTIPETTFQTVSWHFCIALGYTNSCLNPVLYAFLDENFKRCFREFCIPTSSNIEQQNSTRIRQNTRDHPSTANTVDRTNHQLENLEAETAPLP
Target sequence (P41143 whole entry, looked up): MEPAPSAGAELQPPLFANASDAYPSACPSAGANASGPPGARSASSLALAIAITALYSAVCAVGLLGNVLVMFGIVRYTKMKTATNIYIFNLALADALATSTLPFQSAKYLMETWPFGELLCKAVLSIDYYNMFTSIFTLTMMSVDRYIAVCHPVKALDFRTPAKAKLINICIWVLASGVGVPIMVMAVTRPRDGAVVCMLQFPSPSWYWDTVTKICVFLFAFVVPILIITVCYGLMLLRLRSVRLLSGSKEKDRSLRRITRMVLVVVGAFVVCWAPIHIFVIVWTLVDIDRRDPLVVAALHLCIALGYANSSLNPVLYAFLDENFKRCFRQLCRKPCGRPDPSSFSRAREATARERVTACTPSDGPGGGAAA
HTR2A ag: activates the mouse 5-HT2A serotonin receptor | activation, % at 7.6 µM | AID 624169 | 360,000 compounds, 0.66% hits | CHO-K1 mHTR2A beta-arrestin complementation, luminescence; percent of 30 µM serotonin response;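 active = activation above a run cutoff, the mean activation of all tested compounds plus 3 SD, cut at about 14% in these data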;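 note: 0% = plate median of compound wells and 100% = 30 µM serotonin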
HTR5A ag: HTR5A agonism, opioid heterodimer counter-screen; P47898; HTR5A agonist assay, luminescence, cell-based; activation, % at 9.3 µM; 340,000 compounds, 0.61% hits; in the data active = activation mostly above about 9.5%, no sharp cut-off; inactive = mostly below about 7.6%;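 note: 0% = cells with vehicle only and 100% = reference agonist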
MOR-DOR ag-1: OPRM1-OPRD1 heterodimerization agonism. AID 504326. cells, luminescence. activation, % at 9.3 µM. P35372+P41143. 340,000 compounds, 0.3% hits;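 note: 0% = vehicle-treated cells and 100% = reference agonist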
HTR5A inv ctr: HTR5A inverse agonism, opioid heterodimer counter-screen; HTR5A cell line, luminescence; inhibition, % at 9.3 µM; 340,000 compounds, 0.083% hits; in the data active = inhibition mostly above about 23%, no sharp cut-off; inactive = mostly below about 18%;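 note: 0% = cells with DMSO and 100% = no-cell wells with DMSO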
HGIII-sPLA2 inh: Blocks human group III sPLA2 activity. Q9NZ20. QFRET BODIPY PC-A2 liposome hydrolysis, fluorescence. inhibition, % at 12.2 µM. 370,000 compounds, 0.56% hits. AID 743126;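 active = inhibition above mean plus 3 SD of compounds lying within the high and low control bounds, cut at about 19% in these data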;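 note: 0% = median of test compound wells and 100% = no enzyme DMSO wells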
MOR-DOR ag-2: opioid heterodimer agonism, HTR5A counter-screen. shares compounds with HTR5A ag. U2OS counter-screen cells, complementation luminescence, 3 h. activation, % at 9.3 µM. 800 compounds, 13% hits
HTR5A ag conf: HTR5A (human) agonism, confirmation | 800 compounds, 17% hits | AID 504915 | activation, % at 9.3 µM | shares compounds with HTR5A ag | HTR5A agonist cell assay, luminescence; in the data active = activation above about 17%;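 note: 0% = cells with vehicle only and 100% = full reference agonist response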
Active calls of the source: *. Hits are enriched below; roughly 2.2% of the tested compounds scored in any of these assays. Cut-off read from the data, not from the text of the source, unless noted: active = activation above about 18%; inactive = the rest.

How did CCN(CC)c1ccc(-c2nn3c(-c4n[nH]c5c4CCC5)nnc3s2)cc1 do in these assays?
OPRM1-OPRD1 inv: 8.8; HTR2A ag: 35.0*; HTR5A ag: 16.4*; MOR-DOR ag-1: -1.9; HTR5A inv ctr: -17.6; HGIII-sPLA2 inh: 9.3; MOR-DOR ag-2: 9.4; HTR5A ag conf: 9.1

How did O=C(Nc1ccc(F)c(C(F)(F)F)c1)Nc1nnc(-c2ccncc2)s1 do in these assays?
HGIII-sPLA2 inh: 9.4

What do the screens show for `COc1ccc(NC(=O)CN(C)C(=O)/C=C/c2ccc(OCc3ccccc3)cc2)cc1`?
OPRM1-OPRD1 inv: -83.0; HTR2A ag: 4.3; HTR5A ag: 23.9*; MOR-DOR ag-1: 10.1; HTR5A inv ctr: -51.0; HGIII-sPLA2 inh: 3.1; MOR-DOR ag-2: 2.2; HTR5A ag conf: 1.2

Results for CCCn1c(SCC(=O)N2N=C3/C(=C/c4ccc(OC)cc4)CCCC3C2c2ccc(OC)cc2)n[nH]c1=O (stereo unspecified) ?
OPRM1-OPRD1 inv: -8.7; HTR2A ag: -2.8; HTR5A ag: 22.6*; MOR-DOR ag-1: 1.5; HTR5A inv ctr: -77.1; HGIII-sPLA2 inh: -28.2; MOR-DOR ag-2: 25.9*; HTR5A ag conf: 7.3

How did Cc1nnc(SCc2ccc(C(=O)O)cc2)s1 do in these assays?
OPRM1-OPRD1 inv: 9.4; HTR2A ag: 3.8; HTR5A ag: 16.3*; MOR-DOR ag-1: -1.8; HTR5A inv ctr: -17.5; HGIII-sPLA2 inh: -2.0; MOR-DOR ag-2: 2.4; HTR5A ag conf: 2.2

How did O=C(CCl)Nc1ccc(C(=O)NCC2COc3ccccc3O2)cc1 (stereo unspecified) do in these assays?
HGIII-sPLA2 inh: -0.2

What do the screens show for `O=C(NCCc1c[nH]c2ccccc12)C(=O)NCC(c1ccco1)N1CCN(c2ccc(F)cc2)CC1` (stereo unspecified)?
OPRM1-OPRD1 inv: 0.7; HTR2A ag: 7.4; HTR5A ag: 47.1*; MOR-DOR ag-1: -0.1; HTR5A inv ctr: -165.6; HGIII-sPLA2 inh: -10.6; MOR-DOR ag-2: 5.5; HTR5A ag conf: 56.2*

Results for CCc1nc2oc3ccccc3c(=O)c2c(=O)n1-c1ccccc1 ?
OPRM1-OPRD1 inv: 20.7; HTR2A ag: -2.7; HTR5A ag: 14.4*; MOR-DOR ag-1: -4.1; HTR5A inv ctr: -3.5; HGIII-sPLA2 inh: -3.3; MOR-DOR ag-2: -2.1; HTR5A ag conf: -3.3

How did CCN(CC)C(=O)CSc1nnc(-c2ccccn2)n1C do in these assays?
HGIII-sPLA2 inh: 9.9

Results for Cc1ccc(C)c(S(=O)(=O)NCc2ccncc2)c1 ?
OPRM1-OPRD1 inv: 3.2; HTR2A ag: 1.8; HTR5A ag: 14.8*; MOR-DOR ag-1: -0.5; HTR5A inv ctr: 0.4; HGIII-sPLA2 inh: -0.7; MOR-DOR ag-2: 4.3; HTR5A ag conf: 1.7

Results for Cc1ccc(S(=O)(=O)NC(=NC2CCCCC2)c2ccc(Cl)cc2)cc1 ?
OPRM1-OPRD1 inv: -10.6; HTR2A ag: -6.0; HTR5A ag: 14.4*; MOR-DOR ag-1: 1.3; HTR5A inv ctr: -42.8; MOR-DOR ag-2: 2.1; HTR5A ag conf: 3.7

What do the screens show for `COC(=O)[C@]12C[C@H](CC(=O)N3CCN(C(=O)C4CC4)CC3)C(=O)N(Cc3ccc4c(c3)OCO4)C1=C[C@H](C(C)C)O[C@@H]2C1CC1`?
HGIII-sPLA2 inh: -6.8

Results for C[C@H]1COc2cccc(F)c2S(=O)(=O)N1C ?
HGIII-sPLA2 inh: 3.2

Results for COC(=O)[C@]12C[C@H](CC(=O)N3CCC(c4ccccc4)CC3)C(=O)N(Cc3ccc(Cl)cc3Cl)C1=C[C@H](C(C)(C)C)O[C@@H]2C ?
HGIII-sPLA2 inh: 0.0

How did COc1cccc(C(=O)/C=C/c2ccc(OCC#N)c(OC)c2)c1 do in these assays?
OPRM1-OPRD1 inv: 15.8; HTR2A ag: -4.8; HTR5A ag: -3.6; MOR-DOR ag-1: -3.0; HTR5A inv ctr: -11.0; HGIII-sPLA2 inh: -11.1

Results for C#CCCCN([C@H](C(=O)OC)C(C)C)S(=O)(=O)c1ccc(F)cc1Br ?
HGIII-sPLA2 inh: 2.2

What do the screens show for `COc1ccccc1N(C(=O)c1snc(C(N)=O)c1N)C(C(=O)NCc1ccccc1)c1ccc(O)cc1` (stereo unspecified)?
OPRM1-OPRD1 inv: 8.5; HTR2A ag: -2.5; HTR5A ag: 3.3; MOR-DOR ag-1: -1.6; HTR5A inv ctr: -9.3; HGIII-sPLA2 inh: -22.4

What do the screens show for `CCCc1nnc(NC(=O)c2c(O)c3c([nH]c2=O)CCCC3)s1`?
OPRM1-OPRD1 inv: 10.3; HTR2A ag: 3.4; HTR5A ag: 15.6*; MOR-DOR ag-1: -2.4; HTR5A inv ctr: -43.0; HGIII-sPLA2 inh: 4.9; MOR-DOR ag-2: 3.8; HTR5A ag conf: 0.6

Results for CCN(CC)C(=O)c1oc(=O)c2ccccc2c1-c1ccc(C)cc1 ?
HGIII-sPLA2 inh: 7.7

How did O=C(O)c1nccnc1C(=O)NCCc1c[nH]c2ccccc12 do in these assays?
OPRM1-OPRD1 inv: 17.9; HTR2A ag: 7.0; HTR5A ag: 15.9*; MOR-DOR ag-1: -3.4; HTR5A inv ctr: -5.3; HGIII-sPLA2 inh: 7.9; MOR-DOR ag-2: -0.1; HTR5A ag conf: 11.8

Results for CN(C)c1ccc(CN(C(=O)COc2ccccc2)C2CCS(=O)(=O)C2)cc1 (stereo unspecified) ?
OPRM1-OPRD1 inv: 3.4; HTR2A ag: -2.5; HTR5A ag: 16.5*; MOR-DOR ag-1: -0.7; HTR5A inv ctr: -39.2; HGIII-sPLA2 inh: 0.3; MOR-DOR ag-2: 3.2; HTR5A ag conf: 3.0

How did NNc1nc(Nc2ccc([N+](=O)[O-])cc2)nc(N2CCCCCC2)n1 do in these assays?
OPRM1-OPRD1 inv: 19.1; HTR2A ag: -7.2; HTR5A ag: -3.4; MOR-DOR ag-1: -3.7; HTR5A inv ctr: 16.0; HGIII-sPLA2 inh: -5.6

Results for CN(c1ccccc1)S(=O)(=O)c1cccc(C(=O)NCCc2c[nH]c3ccccc23)c1 ?
OPRM1-OPRD1 inv: 8.3; HTR2A ag: 4.5; HTR5A ag: 26.7*; MOR-DOR ag-1: -1.6; HTR5A inv ctr: -72.9; HGIII-sPLA2 inh: -73.8; MOR-DOR ag-2: 57.0*; HTR5A ag conf: 0.6

How did CN(C(=O)[C@H]1O[C@@H](n2cnc(C(N)=O)n2)[C@H](O)[C@@H]1O)c1ccccc1 do in these assays?
HGIII-sPLA2 inh: 7.3

How did C[C@H]1[C@@H](NCC2CCCCC2)CC[C@@]23CCCN2C(=O)CCC[C@@H]13 do in these assays?
HGIII-sPLA2 inh: -3.6

Results for COC(=O)[C@]12C[C@H](CC(=O)N3CCN(C(=O)C4CC4)CC3)C(=O)N(Cc3ccc(Cl)cc3Cl)C1=C[C@H](C1CCCC1)O[C@@H]2C ?
HGIII-sPLA2 inh: -4.6

Results for C/C(=N/NS(=O)(=O)c1ccc(Cl)cc1)c1ccc2c(c1)OCO2 ?
OPRM1-OPRD1 inv: 17.0; HTR2A ag: 1.5; HTR5A ag: 15.1*; MOR-DOR ag-1: -3.4; HTR5A inv ctr: -7.0; HGIII-sPLA2 inh: 9.3; MOR-DOR ag-2: 3.5; HTR5A ag conf: -1.1
